# A selection follows.
# aSyn 5UTR act – Activators working through SNCA 5'UTR binding (MLPCN); alpha-synuclein 5'UTR reporter, activators screen; activity score, % (tested at 7.5 µM), hits read low; 300,000 compounds, 7.1% hits; AID 1814; in the data active = activity score below about -60%
# Starred values were filed as active, the others as inactive.
SMILES,aSyn 5UTR act
CCc1nnc(NC(=O)/C=C/c2cccs2)s1,-160.3*
COCCNC(=S)Nc1ccc(N2CCCCC2)cc1,-172.8*
COCCn1c(C)cc(C(=O)CN2C(=O)NC3(CCCCCCC3)C2=O)c1C,-99.2*
O=C(Cc1ccccc1)c1nc2ccccc2s1,-215.7*
CC(C)COC(=O)Nc1nnc(Cc2ccccc2)s1,-97.5*
CN1C(=O)/C(=C\c2ccc(N(C)C)cc2)OC1=S,-67.5*
Cc1ccc(O)c(NC(=O)c2cc(-c3ccc(F)cc3)on2)c1,-146.7*
CN1C(=O)/C(=C2\SC(=S)N(CCCCCC(=O)O)C2=O)c2ccccc21,-66.7*
COC(=O)c1cnn(-c2nc(-c3ccccc3)cs2)c1N,-170.6*
Cc1cc(C(=O)CN2C(=O)c3ccccc3S2(=O)=O)c(C)n1CC1CCCO1 (stereo unspecified),110.8
Nc1ccccc1SC1CC(=O)N(c2ccc3c(c2)OCCO3)C1=O (stereo unspecified),-78.1*
N=c1c(S(=O)(=O)c2ccc(Br)cc2)cc2c(=O)n3ccccc3nc2n1C1CCCC1,49.9
CC(C)/C=C1\CC/C(=C\c2cccnc2)C1=O,-61.6*
CN(C)C(=O)c1cc(C(=O)c2ccc(Cl)cc2Cl)c[nH]1,-94.2*
COc1cccc(C(=O)O/N=C(\N)c2ccc([N+](=O)[O-])cc2)c1,-163.9*
O=C(N/N=C/c1ccc(OCc2ccccc2)cc1)c1ccco1,-103.0*
Cn1c2ccc(Br)cc2c2nnc(SCC(=O)O)nc21,62.0
Oc1ccc(-c2nnc(-c3ccc(O)cc3)nn2)cc1,-109.2*
CC1(C)CC(=O)C2=C(C1)c1c(ccc3ccccc13)NC2c1ccco1 (stereo unspecified),-193.2*
COc1ccc(C(=S)NC2CCCCC2)cc1,-80.4*
CCOC(=O)c1ccc(NC(=S)N2CCC(O)CC2)cc1,-81.5*
Cc1cccc(-c2nnc(SCc3ccccc3)o2)c1,-102.4*
Cc1ccccc1N=C1Nc2ccccc2CS1,-134.0*
N#CC1=C(N)Oc2cc(N)ccc2C1c1cccc(Br)c1 (stereo unspecified),118.8
COc1ccc(Cc2nc3ccc(C(=O)NC(C)C)cc3o2)cc1,-107.4*
SMILES,aSyn 5UTR act
O=C(/C=C/c1ccc(OC(F)F)cc1)Nc1cccc(S(=O)(=O)NC2=NCCCCC2)c1,-71.8*
CSc1nc2c(cnn2-c2ccccc2)c(=O)n1N,-91.6*
CCOc1ccc(-c2cc(C(=O)N3CCN(c4ccccn4)CC3)c3ccccc3n2)cc1,-67.9*
O=C(Nc1cccnc1Cl)c1ccc2c(Cl)c3c(nc2c1)CCC3,-70.5*
COC(=O)[C@@H]1Cc2c([nH]c3ccccc23)C(C)(C)N1C(=O)CCl,61.0
CCCCN1CCc2c([nH]c3ccc(C)cc23)C1=O,-170.6*
O=C(Nc1ccc2c(c1)OCO2)c1ccc2nc[nH]c2c1,-112.4*
Cc1cccc(NC(=O)c2ccc(N(C)C3CCCCC3)c([N+](=O)[O-])c2)n1,-64.1*
Cc1ccc(CNc2ccc3c(c2)OCO3)cc1,-131.1*
CCN1CCN(Cc2ccc(NC(=O)c3ccc(C)c(NC(=O)c4c[nH]c5cc(C(F)(F)F)ccc5c4=O)c3)cc2C(F)(F)F)CC1,112.6
Cc1ccc(NC(=O)CSc2nc3ccccc3c3nc4ccccc4n23)cc1,110.3
Cc1ccc(NC(=O)c2ccc3nccnc3c2)c(C)c1,-101.6*
COc1ccc(-c2coc3cc(O)cc(O)c3c2=O)cc1,-114.6*
COc1ccccc1/C=N/Nc1nncc2ccccc12,-131.5*
COc1ccccc1-c1nnc(SCC(=O)OC(C)C)o1,-82.7*
Cc1cc(C)n(CCN(C)C(=O)CCc2nnc(CCC3CCCCC3)o2)n1,-144.9*
O=C(N/N=C/c1ccccc1)c1ccco1,-107.4*
O=C(Nc1nnc(SCc2ccc(F)cc2)s1)c1ccccn1,63.2
COc1ccc2cc(CN(CC3CCCO3)C(=O)Nc3ccccc3OC)c(=O)[nH]c2c1 (stereo unspecified),66.4
COc1ccc(C(=O)CNc2ccccc2Br)cc1,-180.8*
C=CCC(CC(O)COCCC)C(=O)NNC(=S)Nc1ccccc1 (stereo unspecified),-113.1*
Oc1ccc(/C=N/Nc2cccc(Cl)n2)c(O)c1,-244.0*
O=C(/C=C\c1ccco1)NC(=S)Nc1ccccc1O,-74.3*
CCN(CC)CCCNC(=O)CCC(=O)Nc1ccc2nc(N3CCC(C)CC3)cc(C)c2c1,-61.6*
Cc1cc2oc(=O)cc(COC(=O)c3n[nH]c4ccccc34)c2cc1C,-133.6*
SMILES,aSyn 5UTR act
O=C1NC(c2ccccc2)=N/C1=C/c1ccco1,-270.3*
CSc1ncc(-c2ccc(Cl)cc2)[nH]1,-145.0*
Cc1ccc(C)c(NC(=O)c2cnn(-c3ccccc3)c2C)c1,-81.4*
O=C(Oc1ccccc1/C=C\C(=O)c1cc2ccccc2o1)c1ccccc1,-299.6*
CCC(=O)c1ccc(N2CCC(C)CC2)c(F)c1,-99.2*
C/C(=N\NC(=O)c1cccs1)c1ccc2c(c1)OCO2,-74.2*
NC(=O)c1ccsc1NC(=O)COc1ccccc1,-136.5*
CCc1ccc(NC(=O)N2CCCCCC2)cc1,-123.6*
O=C(Nc1ccc2oc(-c3ccc(Cl)c(Cl)c3)nc2c1)c1ncn[nH]1,-168.4*
CCN(CC)c1ccc(C(=S)NC2CCCCC2)cc1,-64.0*
Cc1ccc(N2CCN(C(=O)c3cn(CC4CCCCC4)nn3)C(C)C2)cc1 (stereo unspecified),-153.6*
CC(C)(C)c1nnc(NC(=O)c2cccs2)s1,-143.3*
N=C1S/C(=C\c2cn[nH]c2-c2ccc(F)cc2)C(=O)N1c1ccccc1F,-108.2*
O=C1NC(c2ccccc2Br)=N/C1=C\c1ccco1,-165.5*
O=C(Nc1ccc2c(c1)OCCO2)c1cc2sccc2n1Cc1ccc(F)cc1,-109.7*
COc1cccc(/C=N/NC(=O)c2c(-c3ccccc3)noc2C)c1O,58.2
COc1ccc(-c2nc3ncccn3c2Br)cc1,-148.1*
O=C(Nc1ccccc1)N1CC=C(c2ccc(F)cc2)CC1,-167.3*
Cc1cc(-c2ccc(Br)cc2)n[nH]1,-119.6*
COc1cn(-c2ccccc2)nc1C(=O)Nc1ccccc1,-65.9*
CCCOC(=O)Nc1nc2ccccc2o1,-99.0*
Cc1ccc(Nc2ncc3c(n2)CC(C)(C)CC3=O)cc1,-87.8*
CC(C)Oc1ccccc1C1Nc2ccccc2C(=O)N1c1ccc2c(c1)OCCO2 (stereo unspecified),68.1
O=C(/C=C/Nc1ccccc1)c1ccc(Oc2ncccn2)cc1,-243.5*
O=C(/C=C/c1cn(-c2ccccc2)nc1-c1cccnc1)c1ccco1,-63.4*
SMILES,aSyn 5UTR act
COc1ccc(NC(=O)Nc2ccccc2OC)cc1,-95.8*
Cc1nc2cc(-c3ccc(F)cc3)[nH]n2c(=O)c1C,-129.3*
O=C(/C=C/c1ccc(Cl)c(Cl)c1)Nc1cccnc1,-101.5*
O=C(Nc1ccccc1)OCC1CCCO1 (stereo unspecified),-83.9*
Cc1ccc2nc(-c3cccnc3)oc2c1,-80.2*
COc1ccccc1N=Nc1[nH]c2ccc(C)cc2c1O,-168.8*
COc1cccc(/C=C/C(=O)Nc2cccc(C(C)=O)c2)c1OC,-126.0*
CCn1c(C)cc(O)c(C(=O)Nc2cccc(Cl)c2)c1=O,-95.6*
CC(=O)Nc1cc(C(=O)OCC(=O)c2ccc(C)cc2)ccc1C,-151.0*
Nc1[nH]nc2c1NN(c1ccc(Cl)cc1Cl)N2,-139.6*
CCOc1cc(/C=C2\CCC/C(=C\c3cc(Cl)c(O)c(OCC)c3)C2=O)cc(Cl)c1O,-328.8*
COc1cc2ccccc2cc1C(=O)Nc1ccc(C)cc1,-185.8*
COc1ccc(CCC(=O)N2CCc3ccccc32)cc1,-90.5*
CCN(CC)C(=O)c1ccc2c(c1[N+](=O)[O-])C(=O)c1ccccc1C2=O,-93.3*
CCCCOc1ccc(-n2nc(C)cc2C)nn1,-72.1*
CCc1cc2c(SCC(=O)c3ccccc3)ncnc2s1,-122.3*
COc1cnc(-c2ccccn2)nc1Oc1ccc(F)cc1F,-117.9*
Cc1ccc(NC(=O)c2ccc3ccccc3n2)cc1S(=O)(=O)N(C)C,-120.8*
Cc1cc(/C=C(\C#N)C(=O)Nc2ccccc2F)c(C)[nH]1,-128.8*
O=C(NC1CCCCC1)c1noc2c1CCCCC2,-90.2*
CCCC(=O)N1CCN(c2nc3ccccc3s2)CC1,-103.9*

# Assay outcomes deposited in PubChem BioAssay by Broad Institute.
